Experimental data taken from the antibiotic and cytotoxicity screens of Wong et al. (2023).
Among all 39,000 compounds or so, about 3,300 (8.5%) were called active. The sample holds actives, similar compounds and a random draw of the others, so the mix is not that of the screen.

test system: HepG2; assay: cytotoxicity call (relative viability < 0.9); details: 10 µM

Q: With `C[C@@H]1CCCCO[C@@H](CN(C)C(=O)Nc2ccccc2)[C@@H](C)CN([C@@H](C)CO)C(=O)c2cc(NS(=O)(=O)c3ccccc3)ccc2O1` as the molecule, how does the cytotoxicity call read?
A: inactive

Q: For `COc1ccc(CNC(=O)C[C@@H]2C[C@@H]3c4cc(NC(=O)NC5CCCC5)ccc4O[C@@H]3[C@@H](CO)O2)cc1`, which cytotoxicity call is on record?
A: inactive

Q: For `C[C@H]1CN([C@@H](C)CO)C(=O)Cc2cc(NC(=O)Nc3cccc(C(F)(F)F)c3)ccc2O[C@H]1CN(C)S(=O)(=O)c1ccc(Oc2ccccc2)cc1`, which cytotoxicity call is on record?
A: active

Q: For `CC(C)NC(=O)N(C)C[C@@H]1Oc2ccc(NC(=O)NC3CCCCC3)cc2C(=O)N([C@@H](C)CO)C[C@@H]1C`, which cytotoxicity call is on record?
A: inactive

Q: For `C[C@H]1CN([C@@H](C)CO)C(=O)c2cc(NC(=O)Nc3ccc4c(c3)OCO4)ccc2O[C@@H]1CN(C)Cc1ccc(C(F)(F)F)cc1`, which cytotoxicity call is on record?
A: inactive

Q: Which cytotoxicity call does the source give for `O=C(c1cccc2ccccc12)N(C1CCCC1)C1CCCC1` here?
A: inactive

Q: `C[C@@H]1CN([C@H](C)CO)C(=O)c2cc(NC(=O)Nc3ccc(C(F)(F)F)cc3)ccc2O[C@@H](C)CCCCO[C@H]1CN(C)S(C)(=O)=O` was tested. Which cytotoxicity call did it give?
A: active

Q: How did the cytotoxicity call turn out when `CO[C@@H](CN(C)C(=O)c1ccc2c(c1)OCO2)[C@H](C)CN([C@@H](C)CO)S(=O)(=O)c1ccc(F)cc1` was run?
A: inactive

Q: For `C[C@@H]1CN([C@@H](C)CO)C(=O)Cc2cc(NS(=O)(=O)c3cn(C)cn3)ccc2O[C@H]1CN(C)C(=O)Nc1ccc(F)cc1`, which cytotoxicity call is on record?
A: inactive

Q: How did the cytotoxicity call turn out when `O=C(C[C@H]1C[C@@H]2c3cc(NS(=O)(=O)c4ccc(F)cc4)ccc3O[C@@H]2[C@@H](CO)O1)NCc1cccnc1` was run?
A: inactive

Q: With `C[C@@H]1CCCCO[C@@H](CN(C)Cc2ccccc2)[C@@H](C)CN([C@H](C)CO)C(=O)c2cc(NC(=O)c3ccccc3)ccc2O1` as the molecule, how does the cytotoxicity call read?
A: inactive

Q: `C[C@@H]1CN([C@@H](C)CO)C(=O)CCCn2cc(nn2)CO[C@@H]1CN(C)S(=O)(=O)c1cn(C)cn1` was tested. Which cytotoxicity call did it give?
A: inactive

Q: For `C[C@@H]1CN([C@H](C)CO)C(=O)Cc2cc(NC(=O)c3ccncc3)ccc2O[C@@H]1CN(C)Cc1ccc(-c2ccccc2)cc1`, which cytotoxicity call is on record?
A: active

Q: For `O=C(C[C@@H]1CC[C@@H]2[C@H](COC[C@H](O)CN2C(=O)Nc2ccc(Cl)cc2)O1)NCCc1ccncc1`, which cytotoxicity call is on record?
A: inactive

Q: `CCCNC(=O)c1cc2c(c(-c3cccc(-c4ccc(F)cc4)c3)n1)[C@H](CCO)N([S@@](=O)C(C)(C)C)C2` was tested. Which cytotoxicity call did it give?
A: inactive

Q: Which cytotoxicity call does the source give for `COc1ccc([Si](C)(C)[C@@H]2[C@@H](CC(=O)N(CCO)Cc3ccccc3)O[C@]3(C(=O)N(Cc4ccc(N5CCC5=O)cc4)c4ccccc43)[C@H]2C)cc1` here?
A: inactive

Q: `CN1CCC(=C2c3ccccc3CCc3sccc32)CC1.O=C(O)CC(O)C(=O)O` was tested. Which cytotoxicity call did it give?
A: inactive

Q: Which cytotoxicity call does the source give for `CC1=C(C(=O)OCCN(Cc2ccccc2)c2ccccc2)[C@H](c2cccc([N+](=O)[O-])c2)C(P2(=O)OCC(C)(C)CO2)=C(C)N1` here?
A: inactive

Q: Which cytotoxicity call does the source give for `CS(=O)(=O)N1CCOC[C@]2(CN(C(=O)c3ccc[nH]3)CCO2)C1` here?
A: inactive

Q: How did the cytotoxicity call turn out when `C[C@@H]1CCCCO[C@@H](CN(C)Cc2ccccc2)[C@H](C)CN([C@H](C)CO)C(=O)c2cc(NC(=O)NC3CCCCC3)ccc2O1` was run?
A: inactive

Q: For `CCCN(C)C[C@H]1OCCCC[C@H](C)Oc2ccc(NS(=O)(=O)c3ccc(Cl)cc3)cc2C(=O)N([C@H](C)CO)C[C@H]1C`, which cytotoxicity call is on record?
A: inactive

Q: How did the cytotoxicity call turn out when `C[C@H]1CN([C@@H](C)CO)C(=O)c2cc(NC(=O)C3CC3)ccc2O[C@H]1CN(C)S(=O)(=O)c1cn(C)cn1` was run?
A: inactive

Q: With `Cc1cccc(N2CCC(N)CC2)c1` as the molecule, how does the cytotoxicity call read?
A: inactive

Q: How did the cytotoxicity call turn out when `C[C@@H]1CCCCO[C@H](CN(C)CC2CCCCC2)[C@H](C)CN([C@H](C)CO)C(=O)c2cc(NC(=O)NC3CCCCC3)ccc2O1` was run?
A: active

Q: With `COc1ccccc1C#Cc1ccc2c(c1)O[C@@H](CN(C)Cc1ccncc1)[C@H](C)CN([C@H](C)CO)S2(=O)=O` as the molecule, how does the cytotoxicity call read?
A: inactive

Q: How did the cytotoxicity call turn out when `C[C@@H]1CN([C@H](C)CO)C(=O)Cc2cc(NC(=O)Nc3cccc4ccccc34)ccc2O[C@@H]1CN(C)Cc1ccccc1` was run?
A: active

Q: For `C[C@@H]1CN([C@@H](C)CO)C(=O)c2cccc(NC(=O)C3CC3)c2O[C@H]1CN(C)Cc1ccc(Oc2ccccc2)cc1`, which cytotoxicity call is on record?
A: inactive

Q: For `Cc1noc(C)c1S(=O)(=O)Nc1ccc2c(c1)C(=O)N([C@H](C)CO)C[C@H](C)[C@H](CN(C)Cc1ccc(C(F)(F)F)cc1)OCCCC[C@@H](C)O2`, which cytotoxicity call is on record?
A: inactive

Q: How did the cytotoxicity call turn out when `O=C(C[C@@H]1CC[C@@H](NC(=O)CN2CCOCC2)[C@H](CO)O1)NCCc1ccncc1` was run?
A: inactive

Q: With `C[C@H]1CN([C@@H](C)CO)C(=O)c2cc(C#CCc3ccccc3)cnc2O[C@@H]1CN(C)C(=O)Cc1cccnc1` as the molecule, how does the cytotoxicity call read?
A: inactive

Q: With `C[C@H]1CCCCO[C@@H](CN(C)C(=O)NC2CCCCC2)[C@@H](C)CN([C@@H](C)CO)C(=O)c2cc(NC(=O)Nc3ccc(F)cc3)ccc2O1` as the molecule, how does the cytotoxicity call read?
A: active

Q: How did the cytotoxicity call turn out when `CN(C)C(=O)CN1C[C@]23CN(Cc4cnn(C)c4)C[C@@H](C[C@@H]2S1(=O)=O)O3` was run?
A: inactive

Q: Which cytotoxicity call does the source give for `C[C@@H]1CN([C@H](C)CO)C(=O)c2cc(C#CC3(O)CCCC3)cnc2O[C@H]1CN(C)S(=O)(=O)c1cccc(F)c1` here?
A: inactive

Q: With `OC[C@H]1CCCN1CC1CC1` as the molecule, how does the cytotoxicity call read?
A: inactive

Q: For `C[C@H](NC(=O)N(C)C[C@@H]1OCc2ccccc2-c2ccccc2C(=O)N([C@H](C)CO)C[C@@H]1C)c1ccccc1`, which cytotoxicity call is on record?
A: inactive

Q: `CC(C)NC(=O)N(C)C[C@@H]1OCCCC[C@@H](C)Oc2ccc(NC(=O)Nc3ccc(C(F)(F)F)cc3)cc2C(=O)N([C@H](C)CO)C[C@@H]1C` was tested. Which cytotoxicity call did it give?
A: inactive

Q: Which cytotoxicity call does the source give for `C[C@H]1CN([C@@H](C)CO)C(=O)c2cccc(NC(=O)c3nc4ccccc4s3)c2O[C@@H]1CN(C)Cc1ccc(-c2ccccc2)cc1` here?
A: inactive

Q: How did the cytotoxicity call turn out when `COCCOC(=O)N1C(=O)[C@@]2(c3cc(C#CC4(O)CCCCCC4)ccc31)[C@H](c1ccccc1OCCO)N1[C@H](c3ccccc3)[C@H](c3ccccc3)OC(=O)[C@H]1[C@@H]2C(=O)N1CCc2cc(OC)c(OC)cc2C1` was run?
A: inactive

Q: How did the cytotoxicity call turn out when `Cc1noc(C)c1NC(=O)Nc1ccc2c(c1)C(=O)N([C@H](C)CO)C[C@H](C)[C@@H](CN(C)C(=O)NC1CCCCC1)OCCCC[C@H](C)O2` was run?
A: inactive

Q: `Cc1ccc(S(=O)(=O)N(C)C[C@H]2Oc3ccc(N(C)C)cc3CC(=O)N([C@@H](C)CO)C[C@@H]2C)cc1` was tested. Which cytotoxicity call did it give?
A: inactive

Q: With `COc1ccc(NC(=O)Nc2ccc3c(c2)C(=O)N([C@H](C)CO)C[C@@H](C)[C@H](CN(C)Cc2ccccc2)OCCCC[C@@H](C)O3)cc1` as the molecule, how does the cytotoxicity call read?
A: active

Q: For `C[C@@H]1CCCCO[C@@H](CN(C)Cc2ccc(C(=O)Nc3ccccc3N)cc2)[C@@H](C)CN([C@H](C)CO)C(=O)c2cc(NC(=O)Nc3ccccc3)ccc2O1`, which cytotoxicity call is on record?
A: inactive

Q: Which cytotoxicity call does the source give for `C[C@H](CO)N1C[C@H](C)[C@@H](CN(C)Cc2ccc(Cl)c(Cl)c2)OCCCC[C@H](C)Oc2ccc(NC(=O)CCC(F)(F)F)cc2C1=O` here?
A: inactive

Q: Which cytotoxicity call does the source give for `C[C@H](CO)N1C[C@H](C)[C@@H](CN(C)C(=O)Nc2ccc3c(c2)OCO3)Oc2ccc(NC(=O)C3CC3)cc2CC1=O` here?
A: inactive

Q: `COc1ccc(NC(=O)N(C)C[C@H]2OCCCC[C@H](C)Oc3ccc(NC(=O)Cc4ccccc4)cc3C(=O)N([C@@H](C)CO)C[C@H]2C)cc1` was tested. Which cytotoxicity call did it give?
A: inactive

Q: `C[C@@H]1CCCCO[C@@H](CN(C)C(=O)NC2CCCCC2)[C@H](C)CN([C@H](C)CO)C(=O)c2cc(NC(=O)CCC(F)(F)F)ccc2O1` was tested. Which cytotoxicity call did it give?
A: inactive

Q: How did the cytotoxicity call turn out when `Cc1cc(C(=O)O)c(=O)[nH]c1C` was run?
A: inactive

Q: With `CN(C)Cc1nc(=O)c2ccccc2[nH]1` as the molecule, how does the cytotoxicity call read?
A: inactive

Q: Which cytotoxicity call does the source give for `C[C@@H]1CN([C@H](C)CO)S(=O)(=O)c2ccc(C#Cc3ccccc3F)cc2O[C@@H]1CN(C)CC1CC1` here?
A: inactive

Q: `Nc1cc(=O)nc(C(F)(F)F)[nH]1` was tested. Which cytotoxicity call did it give?
A: inactive

Q: `C[C@@H]1CN([C@H](C)CO)C(=O)Cc2cc(NS(=O)(=O)c3cccs3)ccc2O[C@H]1CN(C)CC1CC1` was tested. Which cytotoxicity call did it give?
A: inactive

Q: How did the cytotoxicity call turn out when `CCC(C)n1ncn(-c2ccc(N3CCN(c4ccc(OCC5COC(Cn6cncn6)(c6ccc(Cl)cc6Cl)O5)cc4)CC3)cc2)c1=O.Cl.Cl` (configuration not stated) was run?
A: active

Q: For `C[C@@H]1CN([C@@H](C)CO)C(=O)Cc2cc(NC(=O)Nc3ccc(C(F)(F)F)cc3)ccc2O[C@@H]1CN(C)C(=O)NC1CCCCC1`, which cytotoxicity call is on record?
A: active

Q: How did the cytotoxicity call turn out when `COc1ccc(NC(=O)Nc2ccc3c(c2)C(=O)N([C@@H](C)CO)C[C@@H](C)[C@@H](CN(C)Cc2ccccc2)OCCCC[C@H](C)O3)cc1` was run?
A: inactive

Q: `C[C@@H]1CN([C@@H](C)CO)C(=O)Cc2cc(NC(=O)Cc3cn(C)c4ccccc34)ccc2O[C@@H]1CN(C)CC1CCCCC1` was tested. Which cytotoxicity call did it give?
A: active

Q: `C[C@@H]1CN([C@H](C)CO)C(=O)c2cc(NC(=O)CCC(F)(F)F)ccc2O[C@@H](C)CCCCO[C@H]1CN(C)Cc1ccc(Cl)c(Cl)c1` was tested. Which cytotoxicity call did it give?
A: active

Q: `CO[C@H]1CN(C)C(=O)c2cc(NS(=O)(=O)CC(F)(F)F)ccc2OC[C@@H](C)N(C(=O)c2ccc3c(c2)OCO3)C[C@H]1C` was tested. Which cytotoxicity call did it give?
A: inactive

Q: With `C[C@H]1CN([C@@H](C)CO)C(=O)c2cccc(NC(=O)c3nc4ccccc4s3)c2O[C@H]1CN(C)Cc1ccc(C(F)(F)F)cc1` as the molecule, how does the cytotoxicity call read?
A: inactive

Q: `C[C@H]1CN([C@@H](C)CO)C(=O)Cc2cc(NC(=O)Nc3cc(Cl)cc(Cl)c3)ccc2O[C@H]1CN(C)S(=O)(=O)c1ccc(Cl)cc1` was tested. Which cytotoxicity call did it give?
A: active

Q: Which cytotoxicity call does the source give for `C[C@H]1CN([C@@H](C)CO)C(=O)c2cc(NC(=O)Nc3ccc(C(F)(F)F)cc3)ccc2O[C@@H]1CN(C)Cc1ccncc1` here?
A: active

Q: Which cytotoxicity call does the source give for `C[C@@H]1CCCCO[C@@H](CN(C)C(=O)Nc2cccc3ccccc23)[C@H](C)CN([C@@H](C)CO)C(=O)c2cc(NC(=O)NC3CCCCC3)ccc2O1` here?
A: inactive

Q: `CC(C)NC(=O)N1C[C@H]2[C@H](C(=O)N(C)Cc3ccccn3)CCS(=O)(=O)[C@H]2C1` was tested. Which cytotoxicity call did it give?
A: inactive

Q: Which cytotoxicity call does the source give for `O=C(N/N=C/[C@H](O)[C@H](O)[C@@H](O)[C@@H](O)CO)c1ccccn1` here?
A: inactive
